Compound activity from PubChem.
Rows were chosen to be rich in hits. Some 3.6% of all compounds tested hit in one or more screens of this group.
GCN5L2 inh: blocks human GCN5L2 histone acetyltransferase | AID 504327 | 0.21% of 390,000 active | GCN5L2 HAT assay, ThioGlo1 CoA-SH fluorescence | Potency, µM (titrated, usually from 58.9 µM), hits mostly inhibitors | Q92830
Target sequence (Q92830 whole entry, looked up): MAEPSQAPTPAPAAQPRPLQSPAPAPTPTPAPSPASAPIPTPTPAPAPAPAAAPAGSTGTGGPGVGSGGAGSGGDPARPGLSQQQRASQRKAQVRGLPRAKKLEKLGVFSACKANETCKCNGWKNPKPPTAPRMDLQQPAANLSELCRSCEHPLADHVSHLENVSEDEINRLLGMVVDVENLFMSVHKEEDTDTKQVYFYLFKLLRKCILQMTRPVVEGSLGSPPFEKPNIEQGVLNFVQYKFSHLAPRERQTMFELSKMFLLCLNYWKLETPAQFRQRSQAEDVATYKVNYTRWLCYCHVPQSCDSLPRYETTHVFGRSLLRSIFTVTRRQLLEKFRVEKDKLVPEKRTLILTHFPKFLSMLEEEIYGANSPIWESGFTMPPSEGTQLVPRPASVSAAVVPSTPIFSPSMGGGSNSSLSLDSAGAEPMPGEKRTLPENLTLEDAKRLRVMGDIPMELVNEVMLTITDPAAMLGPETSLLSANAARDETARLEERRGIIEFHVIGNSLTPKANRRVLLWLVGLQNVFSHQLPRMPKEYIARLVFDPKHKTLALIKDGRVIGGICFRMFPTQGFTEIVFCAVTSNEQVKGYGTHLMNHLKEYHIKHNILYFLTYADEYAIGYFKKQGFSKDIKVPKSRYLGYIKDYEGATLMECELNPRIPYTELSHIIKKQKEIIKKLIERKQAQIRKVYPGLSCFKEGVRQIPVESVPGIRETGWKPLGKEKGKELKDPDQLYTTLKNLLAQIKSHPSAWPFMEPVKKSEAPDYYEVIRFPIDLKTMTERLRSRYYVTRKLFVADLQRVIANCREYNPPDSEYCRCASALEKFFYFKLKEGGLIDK
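ThioGlo1-coupled HAT assay: 20nM GCN5L2, 70uM acetyl-CoA, 75uM H3(1-25) peptide, pH 7.5. Fluorescence read at 340/540nm at start and after 20 min at room temperature.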
Sfp PPTase inh: blocks B. subtilis Sfp PPTase activity; AID 1490; 3.5% of 310,000 active; Potency, µM, usual class: inhibitors; Biochemical Sfp PPTase activity, qHTS;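 also: the enzyme is Sfp with the accession as filed and its product quenches rhodamine fluorescence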
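Sfp 15 nM + cpd, 15 min RT; start w/ rhodamine-CoA 5 uM, BHQ-2-YbbR 12.5 uM (final); 50 mM Hepes pH 7.6, 10 mM MgCl2, 0.01% NP-40, 0.01% BSA; read 525/598 nm at 0 and 30 min.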
Epigenetic derep: epigenetic control regulation, reporter derepression; 0.2% of 280,000 active; murine LDR cells, GFP reporter derepression, 30 h; Potency, µM (doses to about 53.9 µM), most hits filed as activators; also: nearly all actives have a fitted effect of over 60% in size
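Reporter derepression read as number of fluorescent GFP-positive objects, 20-120 um in size, counted by laser-scanning cytometer. Mouse LDR line with an epigenetically silenced CMV-GFP locus; compound incubation 30 h, 37 C.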
IMPase Li inh: IMPase inhibition in cells with lithium potentiation. 0.35% of 210,000 active. CHO-M1 cells, IP1 TR-FRET (IP-One), carbachol + lithium. Potency, µM (highest dose often 59.4 µM), most hits filed as inhibitors;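 also: IP1 builds up when IMPase is blocked and the TR-FRET signal falls; nearly all actives have a fitted effect of over 50% in size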
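CHO-M1, 2000 cells/well, 16–30 h culture; cpd + low Li+, 30 min 37C; lysis with d2-IP1/Eu-anti-IP1 Ab, 10 min RT; TR-FRET 665/620 ratio and 620 channel; AC50 via Hill.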
NPSR antagonist: blocks cAMP signaling of the human neuropeptide S receptor; CHO-NPSR cells, cAMP TR-FRET, antagonist mode; Potency, µM (titrated, usually from 38.3 µM), most hits filed as inhibitors; 1% of 220,000 active; AID 1461; also: nearly all actives have a fitted effect of over 50% in size
KDM4E inh: JMJD2E (human) inhibition; Potency, µM (titrated, usually from 57.1 µM), usual class: inhibitors; JMJD2E catalytic domain, FDH-coupled NADH fluorescence (FDH is formaldehyde dehydrogenase); B2RXH2; 1.6% of 230,000 active; active = well fitted inhibition curve with a large enough effect, not every such curve was filed as active; inconclusive = small, poorly fitted or top-dose-only effect, or another doubt; inactive = no such curve, though single readings can be large or run the other way; also: nearly all actives have a fitted effect of over 50% in size
A number is an active result; [ ] = dose if it differs, or a comment. Unless noted, calls follow the shape of the dose curve; as a rule, active = well fitted curve in the direction sought with a large enough effect; inconclusive = small, poorly fitted or top-dose-only effect, or another doubt; inactive = no such curve, though single readings can be large; an effect the other way counts as inactive or inconclusive.

Results for O=c1c(O)c(-c2ccc(O[C@@H]3O[C@H](CO)[C@@H](O)[C@H](O)[C@H]3O)c(O)c2)oc2cc(O)cc(O)c12 ?
GCN5L2 inh: inactive; Sfp PPTase inh: inactive

How did COc1ccc(/C=C\C(=O)NCC(=O)N/N=C/c2ccc(O)cc2O)cc1 do in these assays?
GCN5L2 inh: inactive; Sfp PPTase inh: inactive; Epigenetic derep: inactive; NPSR antagonist: inactive; KDM4E inh: 7.1µM

What do the screens show for `COC(=O)c1ccc(CSc2nc(C)nc3sc(C)c(C)c23)o1`?
GCN5L2 inh: inactive; Sfp PPTase inh: 25.1µM; Epigenetic derep: inactive; NPSR antagonist: inactive; KDM4E inh: inactive

What do the screens show for `COc1cc(C2NC(=O)C(C#N)=C(S)N2c2ccccc2)ccc1OC(C)C` (stereo unspecified)?
GCN5L2 inh: inactive; Sfp PPTase inh: 40µM; Epigenetic derep: inactive; IMPase Li inh: inactive; NPSR antagonist: inactive; KDM4E inh: inactive

What do the screens show for `Cc1ccc(S(=O)(=O)CC(=O)Nc2nnc(C(C)(C)C)s2)cc1`?
GCN5L2 inh: inactive; Sfp PPTase inh: inconclusive

How did Cc1cc(C)c2c(=O)n(CC(=O)Nc3ccc(Cl)cc3)sc2n1 do in these assays?
GCN5L2 inh: inconclusive; Sfp PPTase inh: 3.5µM; Epigenetic derep: inactive; NPSR antagonist: inactive; KDM4E inh: 28µM

What do the screens show for `O=C(O)/C(=C\c1ccc(Cl)c([N+](=O)[O-])c1)c1ccc(S(=O)(=O)N2CCCCC2)s1`?
GCN5L2 inh: inactive; Sfp PPTase inh: 45µM; Epigenetic derep: inactive; IMPase Li inh: inactive; NPSR antagonist: inactive; KDM4E inh: inactive

How did Nc1nc(Cc2ccccc2)nc(Cc2ccccc2)c1-c1ccccc1 do in these assays?
IMPase Li inh: inactive

Results for O=C[C@@H]1CCCN1C(=O)[C@@H]1CCCN1C(=O)OCc1ccccc1 ?
GCN5L2 inh: inactive; Sfp PPTase inh: 56µM; Epigenetic derep: inactive; IMPase Li inh: inactive

Results for O=C(O)CCSC1=NCCN1 ?
IMPase Li inh: inactive

What do the screens show for `CCN(CC)C(=O)c1cccnc1`?
GCN5L2 inh: inactive; Sfp PPTase inh: inactive

How did Nc1nc2c(s1)COc1ccccc1-2 do in these assays?
GCN5L2 inh: inactive; Sfp PPTase inh: 16µM; Epigenetic derep: inactive; IMPase Li inh: inactive; NPSR antagonist: inactive; KDM4E inh: inconclusive

How did COC(=O)C1=C(C(=O)OC)[C@@H]2N(C)c3ccccc3[C@@]23C[C@@H](CO)N(C(=O)c2cc(C)oc2C)C3=N1 do in these assays?
Sfp PPTase inh: inactive; IMPase Li inh: inactive; KDM4E inh: inactive[11.4 µM]

How did C[C@@H](c1ccccc1)N1C(=O)[C@H]2[C@@H]3[C@H](O)[C@H](O)CC(=O)[C@H]3CC[C@H]2C1=O do in these assays?
Sfp PPTase inh: inactive; Epigenetic derep: inactive[10.1 µM]

Results for COc1ccc(-c2ccccc2C2C3C=CCCC3(C)C(=O)N2Cc2ccccc2)cc1 (stereo unspecified) ?
Sfp PPTase inh: inactive

How did CCc1nnc(NC(=O)c2c(-c3ccccc3)noc2C)s1 do in these assays?
GCN5L2 inh: inactive; Sfp PPTase inh: inactive

How did COCCN(C(=S)Nc1ccc(OC)c(Cl)c1)C1CCN(C(C)C)CC1 do in these assays?
GCN5L2 inh: inactive; Sfp PPTase inh: 40µM; Epigenetic derep: inactive; IMPase Li inh: inactive; NPSR antagonist: inactive; KDM4E inh: inactive

Results for COc1ccc(N2CCN(c3ccc(NC(=O)c4ccc5c(c4)OCO5)cc3C#N)CC2)cc1 ?
GCN5L2 inh: inactive; Sfp PPTase inh: inactive; Epigenetic derep: inactive; IMPase Li inh: inconclusive; NPSR antagonist: 5µM; KDM4E inh: inactive

What do the screens show for `COCC(=O)Nc1nnc(COc2ccc(Cl)cc2)s1`?
GCN5L2 inh: inactive; Sfp PPTase inh: inactive; Epigenetic derep: inactive; IMPase Li inh: inactive; NPSR antagonist: inactive; KDM4E inh: inactive

What do the screens show for `COc1ccc(CNC(=O)c2ccc3c(c2)CCN3S(=O)(=O)c2ccc(Cl)cc2)cc1`?
GCN5L2 inh: inactive; Epigenetic derep: inactive

Results for CO[C@H]1COC(=O)C/C=C\[C@H](C)COC(=O)[C@@H](C)NC(=O)C/C=C\[C@@H]1C ?
Sfp PPTase inh: inactive; Epigenetic derep: inactive[10.1 µM]

Results for Cc1cc(C(=O)Nc2nc(C)c(C(=O)N(C)C)s2)ccc1[N+](=O)[O-] ?
GCN5L2 inh: inactive; Sfp PPTase inh: inactive; Epigenetic derep: inactive; IMPase Li inh: inactive; NPSR antagonist: inactive; KDM4E inh: inactive

Results for Cn1cccc1/C=N/N1CCN(Cc2ccccc2Cl)CC1 ?
GCN5L2 inh: inactive; Sfp PPTase inh: 56µM; Epigenetic derep: inactive; NPSR antagonist: inactive; KDM4E inh: inactive

Results for C/C(CCN1CCCc2nc(C)c(C)cc21)=N\OC[C@@H](O)[C@@H]1O[C@@H]2OC(C)(C)O[C@@H]2[C@H]1O ?
Sfp PPTase inh: inactive; Epigenetic derep: inactive[10.1 µM]

Results for C=C(C(=O)c1ccccc1)C(c1ccccc1)C(C)C(=O)c1ccccc1 (stereo unspecified) ?
GCN5L2 inh: inactive; Sfp PPTase inh: inactive; Epigenetic derep: inactive; IMPase Li inh: inactive; NPSR antagonist: inconclusive; KDM4E inh: inactive

How did Cc1cc(NC(=O)c2cc(C)on2)no1 do in these assays?
GCN5L2 inh: inactive; Sfp PPTase inh: inactive; Epigenetic derep: inactive; IMPase Li inh: inconclusive; NPSR antagonist: inactive; KDM4E inh: inactive

How did COc1ccc(C2C(C(=O)c3ccco3)=C(O)C(=O)N2c2nnc(C)s2)cc1 (stereo unspecified) do in these assays?
GCN5L2 inh: inactive; Sfp PPTase inh: 10µM; Epigenetic derep: inactive; IMPase Li inh: 11.2µM; NPSR antagonist: inconclusive; KDM4E inh: inactive

What do the screens show for `Cn1c(=O)[nH]c(=O)c2[nH]c(N(Cc3ccccc3)Cc3ccccc3)nc21`?
GCN5L2 inh: inactive; Sfp PPTase inh: 89.1µM; Epigenetic derep: inactive; IMPase Li inh: inactive; NPSR antagonist: inconclusive; KDM4E inh: inactive

Results for O=C1C(Cl)=C(Nc2ccccc2O)C(=O)N1CCc1ccccc1 ?
GCN5L2 inh: inactive; Sfp PPTase inh: 11µM; Epigenetic derep: inactive; IMPase Li inh: inactive; NPSR antagonist: inactive; KDM4E inh: inactive

How did COC(=O)C1=C(C)N(Cc2ccccc2)C2=C(C(C)=O)C(c3ccccc3)[C@@](O)(C(=O)OC)C(=O)N2C1c1ccccc1 (stereo partly specified) do in these assays?
Sfp PPTase inh: inactive; Epigenetic derep: inactive[10.1 µM]

Results for COc1ccc(-c2nc(NC(=O)c3ccc(OCC(=O)Nc4ccc(F)cc4)c(OC)c3)sc2C)cc1 ?
GCN5L2 inh: inactive; Sfp PPTase inh: inactive; Epigenetic derep: inactive; IMPase Li inh: inconclusive; NPSR antagonist: 10µM; KDM4E inh: inconclusive

Results for CCOc1ccc(C(=O)c2cn(Cc3ccccc3)c3c(F)cc(F)cc3c2=O)cc1 ?
GCN5L2 inh: inactive; Epigenetic derep: inactive
